Results filed as inconclusive are left out. Where a call stands in place of a potency, no number is given. The source made the active and inactive calls. Unless noted, calls follow the shape of the dose curve; as a rule, active = well fitted curve in the direction sought with a large enough effect; inconclusive = small, poorly fitted or top-dose-only effect, or another doubt; inactive = no such curve, though single readings can be large; an effect the other way counts as inactive or inconclusive. Numbered stars: 1 amine (or outer) side, 2 acyl side, 3 side chain; on linkers, the order of the positions; unused ones are H or OH. Bridge positions count the residues as written; N and C are the ends. Square brackets hold non-standard residues; d marks the D form. Peptide text beside a SMILES is read from it. * marks the point of attachment. ξ: configuration not given here. ΔAla(E,3-NHCONH2) = NC(=O)N/C=C(/N)C(=O)O; X1 = NC1=NCCC(C(N[*:1])C(=O)[*:2])N1; ξβ3hOrn = NCCCC(N)CC(=O)*; Dap = NC[CH](N)C(=O)O
Assays:
[1] = biological target: Cytochrome P450 3A4 (Homo sapiens) (UniProt P08684); experiment: qHTS Assay for Inhibitors and Substrates of Cytochrome P450 3A4 (AID 884); also: nearly all actives have a fitted effect of over 50% in size
Chain of Cytochrome P450 3A4 (Homo sapiens) (P08684 whole entry, looked up): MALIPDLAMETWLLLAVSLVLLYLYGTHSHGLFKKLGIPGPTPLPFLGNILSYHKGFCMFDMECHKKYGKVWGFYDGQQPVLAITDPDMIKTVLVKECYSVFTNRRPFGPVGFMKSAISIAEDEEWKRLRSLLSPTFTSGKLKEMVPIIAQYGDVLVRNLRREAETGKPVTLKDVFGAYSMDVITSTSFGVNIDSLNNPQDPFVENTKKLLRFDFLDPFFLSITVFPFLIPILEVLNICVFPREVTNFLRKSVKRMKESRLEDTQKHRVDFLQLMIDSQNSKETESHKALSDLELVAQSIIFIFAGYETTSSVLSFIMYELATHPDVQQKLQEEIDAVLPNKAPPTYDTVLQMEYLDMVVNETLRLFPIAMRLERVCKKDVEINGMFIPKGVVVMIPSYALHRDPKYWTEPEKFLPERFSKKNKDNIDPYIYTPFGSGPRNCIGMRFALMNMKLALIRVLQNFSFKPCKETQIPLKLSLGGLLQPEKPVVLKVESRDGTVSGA
How it was run: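 20 nM human CYP3A4 with 25 uM Luciferin-PPXE (at KM) in 200 mM KPO4, preincubated 10 min with compound; NADPH regeneration started a 60 min RT reaction. Luciferin detected by luminescence, normalized to 57 uM ketoconazole as full inhibition.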

[2] = Confirmation and Secondary Assay for Modulators of Hemoglobin Beta Chain Splicing at IVS2 654 locus (AID 910);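 also: per-well total GFP intensity by laser scanning cytometry after 2-day treatment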
How it was run: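 HeLa cells stably carrying EGFP interrupted by mutant beta-globin IVS2-654 intron (CMV-driven) were treated with compound for 2 days at 37C; corrected splicing was scored as total peak GFP intensity per well (488 nm excitation, 500-520 nm emission).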

[3] = Confirmation and Secondary Assay for Modulators of Hemoglobin Beta Chain Splicing at IVS2 705 locus (AID 930);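 also: HeLa cells stably expressing the EGFP-705 splicing reporter; GFP fluorescence per well restored by corrected splicing of the IVS2-705 intron in EGFP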
How it was run: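 Splice-correction reporter: EGFP cDNA split by beta-globin intron 2 bearing the 705 mutation, stably in HeLa. Compound incubation 2 days, 37C; fluorescent objects 5-250 µm summed per well.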

[4] = qHTS Assay for Lipid Storage Modulators (AID 1519; calls by dose curve); settings: Drosophila S3 cells, BODIPY lipid droplet/cell ratio, laser cytometry, cells loaded with oleic acid; for activity change, negative = inhibition: at 57.5 µM (top of the series)
How it was run: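 Cells seeded at 5,000 per well were treated with compounds over a concentration series and loaded with oleic acid (400 uM, as added). Lipid droplet fluorescence (488 nm excitation, 500-530 nm channel) was read by laser-scanning cytometry and normalized to 20 uM Triacsin C.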

[5] = biological target: Ubiquitin carboxyl-terminal hydrolase 1 (Homo sapiens) (UniProt O94782); experiment: Inhibitors of USP1/UAF1: Pilot qHTS (AID 504865);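 also: rhodamine fluorescence freed from ubiquitin-rhodamine substrate followed over time; top concentration of the series differs between compounds; nearly all actives have a fitted effect of over 35% in size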
Chain of Ubiquitin carboxyl-terminal hydrolase 1 (Homo sapiens) (O94782 whole entry, looked up): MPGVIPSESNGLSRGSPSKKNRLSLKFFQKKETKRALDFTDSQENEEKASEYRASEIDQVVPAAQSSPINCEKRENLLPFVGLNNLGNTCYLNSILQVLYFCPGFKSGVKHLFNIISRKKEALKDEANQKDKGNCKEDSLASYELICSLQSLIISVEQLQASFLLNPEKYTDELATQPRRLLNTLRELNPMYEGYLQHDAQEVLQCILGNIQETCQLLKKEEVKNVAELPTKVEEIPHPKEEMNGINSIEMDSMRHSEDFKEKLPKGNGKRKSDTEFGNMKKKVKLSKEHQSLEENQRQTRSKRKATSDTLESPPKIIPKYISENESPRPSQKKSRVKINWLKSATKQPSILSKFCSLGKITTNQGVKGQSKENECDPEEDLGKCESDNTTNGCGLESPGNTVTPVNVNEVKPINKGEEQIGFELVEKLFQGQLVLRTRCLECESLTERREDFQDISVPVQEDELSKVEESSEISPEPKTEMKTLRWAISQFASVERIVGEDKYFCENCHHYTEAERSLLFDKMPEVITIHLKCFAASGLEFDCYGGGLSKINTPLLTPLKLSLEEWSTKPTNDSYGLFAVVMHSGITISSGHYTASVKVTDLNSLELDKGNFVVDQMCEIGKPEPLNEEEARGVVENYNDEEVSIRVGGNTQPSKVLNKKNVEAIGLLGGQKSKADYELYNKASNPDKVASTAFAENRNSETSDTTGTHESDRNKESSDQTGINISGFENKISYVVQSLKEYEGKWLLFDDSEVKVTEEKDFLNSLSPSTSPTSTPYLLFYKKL
How it was run: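 USP1/UAF1 complex at 1 nM preincubated 15 min at room temperature with compound, then Ub-Rho substrate added at 150 nM final. Fluorescence (480/540 nm) read kinetically in 50 mM HEPES pH 7.8, 0.5 mM EDTA, 1 mM TCEP, 0.1 mg/ml BSA, 0.01% Tween-20.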

[6] = measured here: cell count channel max response
[7] = measured here: lipid channel max response

Row | Compound | Potency [1] | Potency [2] | Potency [3] | activity change, negative = inhibition [4] | max response [4, 6] [%] | max response [4, 7] [%] | Potency [5]
1 | CCC1OC(=O)C(C)[C@@H](O[C@H]2C[C@@](C)(OC)C(O)C(C)O2)C(C)[C@@H](O[C@@H]2OC(C)CC(N(C)C)C2O)[C@](C)(O)CC(C)/C(=N\OCOCCOC)[C@H](C)C(O)[C@]1(C)O (stereo partly drawn) | inactive | inactive | inactive | 7.24% (inactive) | 27.8 | 41 | inactive
2 | CC(C)=CC1C(C(=O)O)C1(C)C (stereo not drawn) | inactive | inactive | inactive | 7.47% (inactive) | 18 | 29.9 | inactive
3 | O=C(/C=C/c1ccc(O)c(O)c1)O[C@H]1C[C@@](O)(C(=O)O)CC(O)C1O (stereo partly drawn) | inactive | inactive | inactive | 12.5% (inactive) | 13.7 | 29.5 | inactive
4 | CC(=O)OCC(=O)[C@]1(O)C(OC(C)=O)CC2C3CCC4=CC(=O)C=C[C@@]4(C)[C@]3(F)C(O)C[C@]21C (stereo partly drawn) | inactive | inactive | inactive | 2.18% (inactive) | 7.55 | 12.5 | inactive
5 | CC1O[C@@H](Oc2c(-c3ccc(O)c(O)c3)oc3cc(O)cc(O)c3c2=O)C(O)C(O)C1O (stereo partly drawn) | inactive | inactive | inactive | 10.2% (inactive) | 19.3 | 40.6 | inactive
6 | CCC(CCC(C)C1CCC2C3CCC4CC(O)CC[C@@]4(C)C3CC[C@@]12C)C(C)C (stereo partly drawn) | inactive | inactive | inactive | 7.69% (inactive) | 1.31 | 10.4 | inactive
7 | COc1cc(OC)c2c(c1Cl)OC1(C2=O)C(O)=CC(=O)CC1C (stereo not drawn) | inactive | inactive | inactive | 0.55% (inactive) | -1.12 | 2.38 | inactive
8 | CCC(C)C(NC)C(=O)O (stereo not drawn) | inactive | inactive | inactive | 5.09% (inactive) | 17.4 | 24.1 | inactive
9 | COC1=CC(C)C2CC3OC(=O)CC4C(C)=C(OC)C(=O)C([C@]2(C)C1=O)[C@]34C (stereo partly drawn) | inactive | inactive | inactive | 1.13% (inactive) | 5.55 | 6.48 | inactive
10 | CCCCC(=O)Oc1ccccc1C(=O)O | inactive | inactive | inactive | -0.236% (inactive) | 5.62 | 5.3 | inactive
11 | O=C(O)c1ccc2c(c1)OCO2 | inactive | inactive | inactive | 6.55% (inactive) | 14.4 | 22.7 | inactive
12 | COc1ccc(C2OC3C(CO)OC(n4cnc5c(=O)[nH]c(N)nc54)C3O2)cc1 (stereo not drawn) | inactive | inactive | inactive | 1.28% (inactive) | 11.1 | 13.1 | inactive
13 | Nc1nc2c(c(=O)[nH]1)N(C=O)C(CNc1ccc(C(=O)NC(CCC(=O)O)C(=O)O)cc1)CN2 (stereo not drawn) | inactive | inactive | inactive | 6.17% (inactive) | 17.6 | 27.2 | inactive
14 | COc1ccc(/C=C/c2cc(O)cc(O[C@H]3OC(CO)C(O)C(O)C3O)c2)cc1 (stereo partly drawn) | inactive | inactive | inactive | 8.33% (inactive) | 12.8 | 23 | inactive
15 | CNC1C(O)[C@@H]2OC(O[C@@H]3C(O)C(O)C(N)C[C@H]3N)C(N)C[C@H]2O[C@H]1O[C@@H]1OC(CO)C(N)C(O)C1O (stereo partly drawn) | inactive | inactive | inactive | 6.47% (inactive) | 16.9 | 24.6 | inactive
16 | CC(=O)OCC1OC(n2cnc3c(Cl)nc(Cl)nc32)C(OC(C)=O)C1OC(C)=O (stereo not drawn) | inactive | inactive | inactive | -4.18% (inactive) | 15.8 | 12.7 | inactive
17 | CC(=O)NC(CC(=O)O)C(=O)NC(CCC(=O)O)C(=O)O (stereo not drawn) (Ac-Asp-Glu-OH; configuration not given here) | inactive | inactive | inactive | 4.52% (inactive) | 12.9 | 18.5 | inactive
18 | CC1CC[C@]2(CO)CC[C@]3(C)C(=CCC4[C@@]5(C)CCC(O)C(C)(C)C5CC[C@@]43C)C2C1C (stereo partly drawn) | inactive | inactive | inactive | 6.23% (inactive) | 4.46 | 20 | inactive
19 | O=c1[nH]c(Cl)nc2c1ncn2C1OC(CO)C(O)C1O (stereo not drawn) | inactive | inactive | inactive | 5.69% (inactive) | 2.53 | 10.3 | inactive
20 | CCOc1ccc(C(=O)c2ccc(OC)c(O)c2O)cc1 | inactive | inactive | inactive | 7.45% (inactive) | 6.67 | 16.2 | inactive
21 | O=c1cc(-c2ccccc2)oc2cc(O)c(O)cc12 | inactive | inactive | inactive | -1.09% (inactive) | -7.11 | -6.23 | inactive
22 | CC(=O)O[C@@]1(C(C)=O)CCC2C3C=C(Cl)C4=CC(=O)C5CC5[C@@]4(C)C3CC[C@]21C (stereo partly drawn) | inactive | inactive | inactive | 2.54% (inactive) | -3.69 | 0.864 | inactive
23 | Nc1ncnc2c1ncn2C1OC(COP(=O)(O)O)C(O)C1O (stereo not drawn) | inactive | inactive | inactive | 5.46% (inactive) | 29.6 | 41.9 | inactive
24 | Nc1nc2ncc(=O)[nH]c2c(=O)[nH]1 | inactive | inactive | inactive | 4.1% (inactive) | 2.7 | 6.73 | inactive
25 | CC1(C)SC2C(NC(=O)C(NC(=O)N3CCNC3=O)c3ccccc3)C(=O)N2C1C(=O)O (stereo not drawn) | inactive | inactive | inactive | 8.06% (inactive) | 17.4 | 28.9 | inactive

Row | Compound | Potency [1] | Potency [2] | Potency [3] | activity change, negative = inhibition [4] | max response [4, 6] [%] | max response [4, 7] [%] | Potency [5]
26 | NCCCC(N)CC(=O)NCC1NC(=O)C(CO)NC(=O)C(N)CNC(=O)C(C2CCN=C(N)N2)NC(=O)/C(=C\NC(N)=O)NC1=O (stereo not drawn) (H-[Dap]S[Dap](ξβ3hOrn)[ΔAla(E,3-NHCONH2)][X1]; lactam 1-C; configuration not given here) | inactive | inactive | inactive | 2.39% (inactive) | 15.4 | 21.2 | inactive
27 | CC(=O)OCC(=O)[C@@]1(O)CCC2C3CCC4=CC(=O)CC[C@@]4(C)[C@]3(F)C(O)C[C@]21C (stereo partly drawn) | inactive | inactive | inactive | 4.35% (inactive) | 21.1 | 29.1 | inactive
28 | CC(=O)Oc1c(C)cccc1C(=O)O | inactive | inactive | inactive | 5.46% (inactive) | 15.6 | 23.9 | inactive
29 | COc1ccc2c(C)cc(=O)oc2c1 | inactive | inactive | inactive | 8.28% (inactive) | 31.7 | 42.1 | inactive
30 | CC(C(=O)O)C1CCC2C3CC=C4CC(O)CC[C@@]4(C)C3CC[C@]12C (stereo partly drawn) | inactive | inactive | inactive | 4.4% (inactive) | 6.91 | 12.2 | inactive
31 | CC(=O)NC1C(O)C[C@@](O)(C(=O)O)OC1[C@@H](O)C(O)CO (stereo partly drawn) | inactive | inactive | inactive | 3.62% (inactive) | 13.3 | 18.3 | inactive
32 | O=C/C=C/c1ccc(O)cc1 | inactive | inactive | inactive | 4.82% (inactive) | 10.7 | 16.6 | inactive
33 | COc1ccc(-c2coc3c(OC)c(OC)cc(OC)c3c2=O)cc1 | inactive | inactive | inactive | 12.7% (inactive) | 16.4 | 29.7 | inactive
34 | CC(=O)O[C@]1(C)CC[C@]23CC1C(C)(C)C2CC[C@@H]3C (stereo partly drawn) | inactive | inactive | inactive | 3.63% (inactive) | 7.64 | 13.6 | inactive
35 | O=C(O)C(O)C(O)C(O)C(O)C(=O)O (stereo not drawn) | inactive | inactive | inactive | 5% (inactive) | 3.45 | 13 | inactive
36 | COC1C(O)C(CO)OC1n1cnc2c(=O)[nH]c(N)nc21 (stereo not drawn) | inactive | inactive | inactive | 5.46% (inactive) | 13.5 | 20.7 | inactive
37 | CC1(C)C2CC[C@@]1(C)C(=O)C2 | inactive | inactive | inactive | 3.53% (inactive) | 13.5 | 19.8 | inactive
38 | CCC(/C=C/C(C)C1CCC2C3CC=C4CC(O)CC[C@@]4(C)C3CC[C@@]12C)C(C)C (stereo partly drawn) | inactive | inactive | inactive | -0.637% (inactive) | 13.1 | 13.6 | inactive
39 | CCOC(=O)c1c(C)cc(O)c(C)c1O | inactive | inactive | inactive | 6.04% (inactive) | 15.9 | 23.2 | inactive
40 | CCOc1ccc(C(=O)c2ccc(O)c(O)c2O)cc1 | inactive | inactive | inactive | 4.84% (inactive) | -5.66 | -2.36 | inactive
41 | OCC1OC(n2cnc3c(Cl)nc(Cl)nc32)C(O)C1O (stereo not drawn) | inactive | inactive | inactive | 6.74% (inactive) | 16.5 | 22.9 | inactive
42 | CCCC1CC(C(=O)N[C@H](C(C)O)C2OC(SC)[C@@H](O)C(O)C2O)N(C)C1 (stereo partly drawn) | inactive | inactive | inactive | 12.2% (inactive) | 19.1 | 38.8 | inactive
43 | Nc1nc2c(nc(Cl)n2C2OC(CO)C(O)C2O)c(=O)[nH]1 (stereo not drawn) | inactive | inactive | inactive | 3.5% (inactive) | 20 | 24.4 | inactive
44 | COc1cccc(/C=C/C(=O)O)c1C(C)C | inactive | inactive | inactive | 9.75% (inactive) | 13 | 26.7 | inactive
45 | NCC1CCCCC1CC(=O)O (stereo not drawn) | inactive | inactive | inactive | 5.88% (inactive) | 16.7 | 26.7 | inactive
46 | O=C(O)CCCCC1SCC2NC(=O)NC21 (stereo not drawn) | inactive | inactive | inactive | 0.834% (inactive) | 11.8 | 16 | inactive
47 | CC1CCC(C(C)C)[C@H](O)C1 (stereo partly drawn) | inactive | inactive | inactive | 8.01% (inactive) | -2.41 | -1.46 | inactive
48 | NC(CCC(=O)NC(CCSC(CC(=O)O)C(=O)O)C(=O)NCC(=O)O)C(=O)O (stereo not drawn) | inactive | inactive | inactive | 6.92% (inactive) | 13.3 | 21.2 | inactive
49 | C=C(C)C1CC=C(CO)CC1 (stereo not drawn) | inactive | inactive | inactive | 0.669% (inactive) | -1.53 | 1.38 | inactive
